About 7,900 targets were measured; listed, in parts, are those with a hit and a random draw of the rest. About 0.6% of all pairs of compound and target were hits.
Key:
Test in all cases: log2 fold change, soluble protein after heating vs DMSO (PISA); higher = thermal stabilisation; K562 cells, 10 uM, 30 min; active = over 0.2 and 3.5 SD of the protein, either way, in both replicates (recomputed)
saracatinib = compound: CN1CCN(CCOc2cc(OC3CCOCC3)c3c(Nc4c(Cl)ccc5c4OCO5)ncnc3c2)CC1 [saracatinib]
In short: (§1)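 For each measurement, 10 μM compound was applied for 30 min to K562 cells at 2×10^6 cells/mL. Aliquots were heated for 3 min across 48°C-58°C, pooled, and extracted in PBS with 0.5% NP-40 at 4°C; the supernatant after 21,000xg for 90 min was soluble protein. This was quantified by TMTpro 16plex LC-MS/MS with channel sums equalised, and thermal stability was reported relative to control samples from duplicates, on a log2 fold-change scale.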

sotrastaurin = compound: CN1CCN(c2nc(C3=C(c4c[nH]c5ccccc45)C(=O)NC3=O)c3ccccc3n2)CC1 [sotrastaurin]
In short: as §1

alvocidib = compound: CN1CC[C@H](c2c(O)cc(O)c3c(=O)cc(-c4ccccc4Cl)oc23)[C@H](O)C1 [alvocidib]
In short: as §1

Tubastatin A = compound: CN1CCc2c(c3ccccc3n2Cc2ccc(C(=O)NO)cc2)C1 [Tubastatin A]
In short: as §1

[1] = compound: CNC(=O)C1=CC=CC=C1NC2=NC(=NC=C2Cl)NC3=C(C=C(C=C3)N4CCOCC4)OC
In short: as §1

defactinib = compound: CNC(=O)c1ccc(Nc2ncc(C(F)(F)F)c(NCc3nccnc3N(C)S(C)(=O)=O)n2)cc1 [defactinib]
In short: as §1

rucaparib = compound: CNCc1ccc(-c2[nH]c3cc(F)cc4c3c2CCNC4=O)cc1 [rucaparib]
In short: as §1

[2] = compound: CNc1nc(-c2ccc3c(N)n[nH]c3c2)cc(N2C[C@@H](C(=O)NC3CCCCC3)CC[C@H]2C)n1
In short: as §1

encorafenib = compound: COC(=O)N[C@@H](C)CNc1nccc(-c2cn(C(C)C)nc2-c2cc(Cl)cc(NS(C)(=O)=O)c2F)n1 [encorafenib]
In short: as §1

[3] = compound: COC(=O)[C@H](CCSC)NC(=O)C1=C(C=C(C=C1)NC[C@H](CS)N)C2=CC=CC=C2
In short: as §1

[4] = compound: COC1=CC=C(C=C1)CN2C=CC3=C2C=C(C=C3)C(=O)NO
In short: as §1

filanesib = compound: CON(C)C(=O)N1N=C(c2cc(F)ccc2F)S[C@@]1(CCCN)c1ccccc1 [filanesib]
In short: as §1

zotarolimus = compound: CO[C@H]1C[C@@H]2CC[C@@H](C)[C@@](O)(O2)C(=O)C(=O)N2CCCC[C@H]2C(=O)O[C@H]([C@H](C)C[C@@H]2CC[C@H](n3cnnn3)[C@H](OC)C2)CC(=O)[C@H](C)/C=C(\C)[C@@H](O)[C@@H](OC)C(=O)[C@H](C)C[C@H](C)/C=C/C=C/C=C/1C [zotarolimus]
In short: as §1

idasanutlin = compound: COc1cc(C(=O)O)ccc1NC(=O)[C@@H]1N[C@@H](CC(C)(C)C)[C@](C#N)(c2ccc(Cl)cc2F)[C@H]1c1cccc(Cl)c1F [idasanutlin]
In short: as §1

alisertib = compound: COc1cc(Nc2ncc3c(n2)-c2ccc(Cl)cc2C(c2c(F)cccc2OC)=NC3)ccc1C(=O)O [alisertib]
In short: as §1

[5] = compound: COc1cc2nc(-c3cc(F)ccc3O)nc(N[C@@H]3CNC[C@H]3C(C)(C)O)c2cc1OC
In short: as §1

gefitinib = compound: COc1cc2ncnc(Nc3ccc(F)c(Cl)c3)c2cc1OCCCN1CCOCC1 [gefitinib]
In short: as §1

[6] = compound: COc1cccc2cc(-c3nc([C@H]4CC[C@H](C(=O)O)CC4)n4ncnc(N)c34)[nH]c12
In short: as §1

lapatinib = compound: CS(=O)(=O)CCNCc1ccc(-c2ccc3ncnc(Nc4ccc(OCc5cccc(F)c5)c(Cl)c4)c3c2)o1 [lapatinib]
In short: as §1

pictilisib = compound: CS(=O)(=O)N1CCN(Cc2cc3nc(-c4cccc5[nH]ncc45)nc(N4CCOCC4)c3s2)CC1 [pictilisib]
In short: as §1

Measured: log2 fold change

MIS12 (UniProt Q9H081)
Sequence of UniProt Q9H081 (Q9H081 whole entry, looked up): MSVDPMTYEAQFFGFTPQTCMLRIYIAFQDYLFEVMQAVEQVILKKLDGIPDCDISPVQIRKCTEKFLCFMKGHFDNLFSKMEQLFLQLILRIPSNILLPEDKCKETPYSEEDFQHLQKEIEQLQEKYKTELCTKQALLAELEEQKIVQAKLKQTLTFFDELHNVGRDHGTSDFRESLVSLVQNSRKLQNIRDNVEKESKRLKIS
inactive: saracatinib 0.04 | sotrastaurin -0.014 | alvocidib -0.145 | Tubastatin A 0.031 | [1] 0.002 | defactinib -0.143 | rucaparib 0.021 | [2] -0.006 | encorafenib 0.021 | [3] -0.052 | [4] 0.079 | filanesib 0.004 | zotarolimus 0.077 | idasanutlin -0.011 | alisertib 0.06 | [5] 0.035 | gefitinib 0.026 | [6] 0.032 | lapatinib -0.048 | pictilisib -0.005

NAPG (UniProt Q99747)
Sequence of UniProt Q99747 (Q99747 whole entry, looked up): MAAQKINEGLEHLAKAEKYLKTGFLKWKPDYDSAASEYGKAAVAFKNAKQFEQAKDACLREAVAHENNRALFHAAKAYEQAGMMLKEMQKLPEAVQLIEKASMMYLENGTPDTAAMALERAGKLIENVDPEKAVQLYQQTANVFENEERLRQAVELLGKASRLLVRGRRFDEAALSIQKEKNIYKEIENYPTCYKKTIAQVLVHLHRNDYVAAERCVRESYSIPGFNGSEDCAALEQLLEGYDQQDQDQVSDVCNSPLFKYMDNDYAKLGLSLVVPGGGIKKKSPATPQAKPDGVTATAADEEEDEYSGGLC
inactive: saracatinib -0.028 | sotrastaurin -0.075 | alvocidib -0.137 | Tubastatin A 0.048 | [1] 0.031 | defactinib -0.159 | rucaparib 0.044 | [2] 0.053 | encorafenib 0.052 | [3] -0.028 | [4] 0.046 | filanesib -0.046 | zotarolimus 0.052 | idasanutlin -0.001 | alisertib -0.005 | [5] -0.066 | gefitinib 0.025 | [6] -0.089 | lapatinib 0.029 | pictilisib -0.008

NDUFA9 (UniProt Q16795)
Sequence of UniProt Q16795 (Q16795 whole entry, looked up): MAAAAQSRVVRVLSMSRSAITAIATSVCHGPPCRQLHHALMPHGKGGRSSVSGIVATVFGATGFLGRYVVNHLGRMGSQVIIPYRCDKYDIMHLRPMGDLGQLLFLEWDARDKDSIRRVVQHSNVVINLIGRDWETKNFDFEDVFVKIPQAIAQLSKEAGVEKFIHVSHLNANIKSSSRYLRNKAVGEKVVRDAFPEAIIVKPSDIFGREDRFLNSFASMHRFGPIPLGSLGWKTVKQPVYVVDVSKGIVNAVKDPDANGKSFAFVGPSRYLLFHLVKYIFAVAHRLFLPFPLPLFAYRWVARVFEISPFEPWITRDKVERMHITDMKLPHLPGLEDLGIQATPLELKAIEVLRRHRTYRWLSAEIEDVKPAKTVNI
inactive: saracatinib -0.003 | sotrastaurin -0.008 | alvocidib -0.022 | Tubastatin A -0.013 | [1] -0.034 | defactinib -0.011 | rucaparib -0.038 | [2] 0.036 | encorafenib 0.048 | [3] -0.004 | [4] -0.002 | filanesib -0.116 | zotarolimus 0.008 | alisertib -0.04 | [5] -0.008 | gefitinib -0.055 | [6] 0.014 | lapatinib -0.052 | pictilisib -0.024
active: idasanutlin -0.229

NEU1 (UniProt Q99519)
inactive: saracatinib -0.044 | sotrastaurin 0 | alvocidib -0.033 | Tubastatin A 0.028 | [1] -0.113 | defactinib -0.011 | rucaparib -0.012 | [2] -0.011 | encorafenib -0.012 | [3] -0.019 | [4] 0.153 | filanesib -0.107 | zotarolimus 0.001 | idasanutlin 0.015 | alisertib -0.123 | [5] -0.05 | gefitinib -0.091 | [6] -0.073 | lapatinib -0.015 | pictilisib -0.113

NFATC2IP (UniProt Q8NCF5)
Sequence of UniProt Q8NCF5 (Q8NCF5 whole entry, looked up): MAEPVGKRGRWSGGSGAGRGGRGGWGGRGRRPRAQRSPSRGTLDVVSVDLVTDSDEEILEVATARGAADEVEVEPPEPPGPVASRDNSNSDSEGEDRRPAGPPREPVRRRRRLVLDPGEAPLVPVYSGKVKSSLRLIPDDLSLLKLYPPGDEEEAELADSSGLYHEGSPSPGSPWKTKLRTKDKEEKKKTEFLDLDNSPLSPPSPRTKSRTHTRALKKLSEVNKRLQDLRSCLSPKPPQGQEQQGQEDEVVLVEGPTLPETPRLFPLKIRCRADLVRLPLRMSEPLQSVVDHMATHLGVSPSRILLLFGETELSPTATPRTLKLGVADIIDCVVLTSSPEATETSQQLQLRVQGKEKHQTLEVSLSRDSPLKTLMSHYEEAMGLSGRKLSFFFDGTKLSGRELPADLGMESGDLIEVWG
inactive: saracatinib 0.065 | sotrastaurin -0.033 | alvocidib -0.107 | Tubastatin A 0.012 | [1] 0.067 | defactinib -0.122 | rucaparib 0 | [2] 0.005 | encorafenib 0.075 | [3] -0.017 | [4] -0.008 | filanesib -0.015 | zotarolimus -0.021 | idasanutlin -0.141 | alisertib 0.01 | [5] 0.026 | gefitinib 0 | [6] 0.056 | lapatinib 0.029 | pictilisib 0.098

NASP (UniProt P49321)
Sequence of UniProt P49321 (P49321 whole entry, looked up): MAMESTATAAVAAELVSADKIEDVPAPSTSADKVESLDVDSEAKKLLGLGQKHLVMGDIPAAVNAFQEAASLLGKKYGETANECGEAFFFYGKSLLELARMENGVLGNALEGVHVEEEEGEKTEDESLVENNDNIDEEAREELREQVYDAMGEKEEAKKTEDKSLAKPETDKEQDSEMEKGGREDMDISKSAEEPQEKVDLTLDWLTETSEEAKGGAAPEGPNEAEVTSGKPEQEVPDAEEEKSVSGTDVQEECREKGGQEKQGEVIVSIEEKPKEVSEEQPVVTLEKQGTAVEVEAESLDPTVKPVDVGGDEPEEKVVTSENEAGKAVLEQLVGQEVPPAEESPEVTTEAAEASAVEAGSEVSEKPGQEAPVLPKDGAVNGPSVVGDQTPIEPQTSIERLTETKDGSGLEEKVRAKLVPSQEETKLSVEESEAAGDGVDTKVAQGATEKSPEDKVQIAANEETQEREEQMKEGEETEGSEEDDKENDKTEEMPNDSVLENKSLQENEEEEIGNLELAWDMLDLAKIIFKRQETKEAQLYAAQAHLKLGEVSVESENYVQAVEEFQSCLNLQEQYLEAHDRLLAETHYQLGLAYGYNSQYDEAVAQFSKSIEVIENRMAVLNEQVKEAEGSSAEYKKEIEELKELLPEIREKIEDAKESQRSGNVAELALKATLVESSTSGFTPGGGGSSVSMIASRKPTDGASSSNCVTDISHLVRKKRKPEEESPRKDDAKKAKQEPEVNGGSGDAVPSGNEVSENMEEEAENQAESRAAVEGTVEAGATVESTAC
inactive: saracatinib 0 | sotrastaurin -0.045 | alvocidib -0.08 | Tubastatin A 0.012 | [1] 0.073 | defactinib -0.085 | rucaparib -0.11 | [2] -0.041 | encorafenib 0.001 | [3] -0.004 | [4] 0.01 | filanesib -0.009 | zotarolimus 0.05 | idasanutlin -0.021 | alisertib -0.03 | [5] 0.029 | gefitinib 0.001 | [6] -0.023 | lapatinib -0.023 | pictilisib 0.007

MRPS31 (UniProt Q92665)
inactive: saracatinib 0.031 | sotrastaurin -0.088 | alvocidib 0.04 | Tubastatin A 0.053 | [1] 0.025 | defactinib 0.027 | rucaparib 0.031 | [2] 0.078 | encorafenib 0.041 | [3] 0.016 | [4] 0.016 | filanesib 0.029 | zotarolimus 0.03 | idasanutlin -0.202 | alisertib -0.008 | [5] -0.025 | gefitinib -0.077 | [6] -0.016 | lapatinib 0.054 | pictilisib -0.005

OSBP (UniProt P22059)
Sequence of UniProt P22059 (P22059 whole entry, looked up): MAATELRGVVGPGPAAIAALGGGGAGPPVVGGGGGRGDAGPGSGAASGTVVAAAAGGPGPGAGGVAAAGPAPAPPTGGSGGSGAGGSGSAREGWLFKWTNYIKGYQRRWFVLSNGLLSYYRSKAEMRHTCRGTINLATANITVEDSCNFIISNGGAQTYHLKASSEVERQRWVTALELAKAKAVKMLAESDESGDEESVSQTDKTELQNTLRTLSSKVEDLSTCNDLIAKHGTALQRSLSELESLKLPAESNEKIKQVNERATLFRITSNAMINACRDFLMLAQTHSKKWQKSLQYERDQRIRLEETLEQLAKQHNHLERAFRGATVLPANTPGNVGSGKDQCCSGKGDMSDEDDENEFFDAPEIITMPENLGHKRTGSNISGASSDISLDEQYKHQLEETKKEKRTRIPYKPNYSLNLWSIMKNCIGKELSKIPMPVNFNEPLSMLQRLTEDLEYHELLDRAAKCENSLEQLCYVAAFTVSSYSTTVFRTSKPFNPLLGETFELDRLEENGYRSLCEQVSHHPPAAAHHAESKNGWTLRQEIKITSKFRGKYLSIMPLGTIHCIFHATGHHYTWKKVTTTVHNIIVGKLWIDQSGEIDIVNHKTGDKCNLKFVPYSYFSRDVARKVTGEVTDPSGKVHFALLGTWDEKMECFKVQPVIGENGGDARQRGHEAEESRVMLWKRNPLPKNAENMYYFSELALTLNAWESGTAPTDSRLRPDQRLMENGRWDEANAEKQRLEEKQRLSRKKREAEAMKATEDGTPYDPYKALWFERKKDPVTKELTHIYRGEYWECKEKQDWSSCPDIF
inactive: saracatinib -0.051 | sotrastaurin -0.147 | alvocidib -0.028 | Tubastatin A 0.037 | [1] 0.062 | defactinib -0.066 | rucaparib -0.11 | [2] 0.062 | encorafenib -0.006 | [3] -0.001 | [4] -0.018 | filanesib 0.009 | zotarolimus 0.007 | idasanutlin -0.019 | alisertib -0.046 | [5] 0.086 | gefitinib 0.019 | [6] -0.009 | lapatinib 0 | pictilisib 0.004
